Assay results taken from PubChem BioAssay AID1117319 (Southern Research Institute, 2015).
Where “and” joins values, the source holds several entries; their conditions need not be identical. Equal values may be shown once. The campaign covered roughly 260,000 compounds. About 1,500 (0.58%) were called active. About 5% were inconclusive and are not listed.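 Rule for the calls: active = inhibition above a set limit at one or more doses, reproduced on every date tested; inconclusive = results disagree between test dates, or hit never tested in dose response; inactive = the rest.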 These entries were drawn from the full list. Results with a measured potency or affinity are listed apart.

What follows are molecules tested against Virion infectivity factor (Human immunodeficiency virus type 1 group M subtype B (isolate BH10)) + Virion infectivity factor (Human immunodeficiency virus type 1 group M subtype B (isolate BRU/LAI)) + Virion infectivity factor (Human immunodeficiency virus type 1 group M subtype B (isolate PCV12)) + Virion infectivity factor (Human immunodeficiency virus type 1 group M subtype B (isolate HXB2)) + DNA dC->dU-editing enzyme APOBEC-3G (Homo sapiens) (UniProt P69720+P69721+P69722+P69723+Q9HC16) (assay: HIV-1 Vif–A3G interaction blockers – biochemical, TR-FRET, GST-Vif 1-94, biotin-A3G peptide, dose response retest, primary screen (AID 1117319;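 note: Vif residues 1-94 fused to GST binding biotinylated APOBEC3G peptide 110-148; 0% = full assay without inhibitor and 100% = GST in place of GST-Vif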)). Details: TR-FRET GST-Vif / biotin-A3G peptide binding; stronger effect = higher value.

inhibition, inactive:
Cc1nn(C)c(C(=O)NNC(=S)Nc2ccc(F)cc2)c1[N+](=O)[O-] -3.65%
CCn1cnc2cc(NC(=O)c3ccc(C)cc3)ccc21 -2%
COCCn1c(SCC(=O)N2CCCc3ccccc32)nc2cccnc21 -1.26%
C/C(=N\S(=O)(=O)c1ccc(C)cc1)NC(=S)Nc1ccccc1 -0.88%
Cc1ccsc1C(=O)OCC(=O)Nc1cccc(S(=O)(=O)N2CCOCC2)c1 2.2%
Cc1cc(C(=O)OC(C)C(=O)NC2CCCCC2C)c2ccccc2n1 (stereo not given) -2.6%
Cc1ccc(C)c(Nc2nc(-c3ccncc3)nc3ccccc23)c1 -7.92%
O=C(OCc1ccccn1)c1ccc(COc2ccc3ccccc3c2)o1 14.9%
CCCCCCNC(=O)C(C#N)c1nc2ccccc2nc1N1CCOCC1 (stereo not given) 5.51%
N#CC(C(=O)NCCc1ccccc1)c1nc2ccccc2nc1N1CCOCC1 (stereo not given) -2.43%
Cc1nn(-c2ccccc2)c2sc(C(=O)N3CCCCC3)cc12 -2.58%
CCCCN1C(=O)C(=O)N(CC(=O)c2ccc[nH]2)C1=O 5.74%
CCOC(=O)N1CCC(n2c(SCC(=O)Nc3nccs3)nc3ccsc3c2=O)CC1 -7.21% and 20.2%
COc1ccc(NC(=S)NCc2cccs2)cc1 0.47%
CCN(CC(=O)Nc1c(C(=O)OC)[nH]c2ccc(Cl)cc12)c1ccc2c(c1)OCO2 0.99%
COC(=O)c1[nH]c2ccccc2c1NC(=O)CN1CCN(Cc2ccc3c(c2)OCO3)CC1 -1.82%
COc1ccc(OCCN(C)C(=O)c2cccc(S(=O)(=O)N(C)c3ccccc3)c2)cc1 -4.53%
Cn1cccc1/C=C1\SC(=O)N(c2ccc(O)cc2)C1=O 4.46%
O=C1S/C(=C\c2cccs2)C(=O)N1c1ccc(O)cc1 -10.4%
CN(C)c1ccc(/C=C/C=C2/SC(=S)N(c3ccccc3)C2=O)cc1 19.3%
O=C(O)c1ccc(N2C(=O)/C(=C/C=C/c3ccccc3)SC2=S)cc1 7.15%
CC1(C)N=C(c2ccc(Cl)cc2)C(=O)N1 -0.69%
CNC(=O)c1ccsc1NC(=O)C1CCCN1S(=O)(=O)c1cccs1 (stereo not given) -0.6%
NC1=NC(=O)/C(=C/c2cccs2)S1 10%
O=C1N=C(N2CCOCC2)S/C1=C\c1cccs1 -6.4%
Cc1ccccc1-c1ccc(/C=C2/SC(N3CCOCC3)=NC2=O)o1 6.07%
NC1=NC(=O)C(=Cc2ccccc2)S1 1.08%
O=C1N=C(N2CCCC2)S/C1=C\c1ccccc1 27.9%
O=C1N=C(N2CCOCC2)S/C1=C/c1cccs1 1.92%
O=C1N=C(N2CCOCC2)S/C1=C\c1ccc(-c2ccccc2Cl)o1 21.8%
Cc1ccc(-c2ccc(/C=C3\SC(N4CCOCC4)=NC3=O)o2)cc1 6.18%
O=C(CCc1nnc(CCc2ccccc2)o1)N1CCCCC1CCn1cccn1 (stereo not given) -2.83%
CC(=O)NCCn1c(SCc2ccc(C)cc2C)nc2ccccc2c1=O -4.41%
COCc1cc(=O)[nH]c(N2CCN(C(=O)c3ccco3)CC2)n1 -8.81%
CCOc1ccc(NC(=O)c2cc3c(=O)n(C)c4ccccc4c3n2C)cc1 -12%
O=C(CNC(=O)c1cc2ccccc2o1)NCc1cccs1 15.4%
Clc1ccc(NCn2cncn2)nc1 10.8%
CCc1cccc(C)c1NC(=O)CO/N=C(\C)c1cc2ccccc2o1 -0.14%
CC(OC(=O)CCC1CCCCC1)C(=O)Nc1ccc(S(N)(=O)=O)cc1 (stereo not given) 6.23%
Nc1c(O)ccc2c1C(=O)c1ccccc1C2=O 10.2%
O=C(O)c1cccc(-c2ccccc2)c1O 2.46%
O=C(O)c1cccc2cc(-c3ccccc3)oc(=O)c12 3%
Cc1oc2c(O)c(O)ccc2c(=O)c1-c1cnn(-c2ccccc2)c1 28.2%
CCOC(=O)C(C#N)=C1CCN(Cc2ccccc2)CC1 -5.62%
Cc1ccc(C(=O)NC(=S)Nc2ccc(S(=O)(=O)N3CCN(C)CC3)cc2)cc1 1.48%
CN1CCN(S(=O)(=O)c2ccc(NC(=S)NC(=O)c3ccccc3)cc2)CC1 0.13%
COc1ccc(CNC(=O)COC(=O)c2c(NC(C)=O)sc(C)c2C)cc1OC 1.62%
O=C(O)C1CC(=O)N(c2ccc(OCc3ccc(Cl)cc3Cl)cc2)C1 (stereo not given) 4.2%
N#CC(C#N)=c1ccc2c(c1)N1C3=C(CCCC3)CC3CCCCC31N=2 (stereo not given) 20.5%
CC(CCc1ccccc1)NC(=O)C1CCN(S(=O)(=O)N2CCOCC2)CC1 (stereo not given) -3.69%
COC(=O)c1ccc(-n2nc(C(F)(F)F)c3c2-c2ccoc2CC3)cc1 14.2%
O=C(O)c1ccc(-n2nc(C(F)(F)F)c3c2CCCC3)cc1 0.77%
O=C(CCn1c(=S)oc2ccccc21)NC1CCCCCCC1 -0.87%
CCCC1CC(C#N)N(N(C)C)C1=C(C#N)C#N (stereo not given) -4.37%
Cc1ccc(NC(=S)C2=C(O)c3sccc3N(C)S2(=O)=O)cc1 10.2%
CN1c2ccccc2C(O)=C(C(=S)Nc2ccc(F)c(Cl)c2)S1(=O)=O -0.79%
CC(C)n1ncc2c(C(=O)NCCc3ccc(S(N)(=O)=O)cc3)cc(C3CC3)nc21 1.54%
COc1ccc(CCNC(=O)Cn2cnc3c(cnn3C(C)(C)C)c2=O)cc1OC -3.55%
COc1ccc(C(=O)Nc2nc3ccc(S(C)(=O)=O)cc3s2)cc1 -53.8%
Cc1cc(C)nc(NS(=O)(=O)c2ccc(N/C=C/C(=O)c3ccc(Cl)c(Cl)c3)cc2)n1 32.2%
Cc1ccc(NC(=O)COC(=O)c2ccc(S(=O)(=O)N3CCCC3)cc2)cc1 -1.07%
Cc1ccc(C(=O)OCC(=O)Nc2ccc(S(N)(=O)=O)cc2)c(O)c1 -10.3%
Cc1ccc(NC(=O)CNc2cccc(C)c2C)c(C)c1 21.8%
Nc1nc(N)c(N=Nc2ccc(S(N)(=O)=O)cc2)c(=O)[nH]1 1.9%
Cc1c(C#N)c(O)[nH]c(=O)c1N=Nc1ccc(S(N)(=O)=O)cc1 3.16%
CN(C)c1ccc(N=Nc2ccc(S(N)(=O)=O)cc2)cc1 5.84%
NS(=O)(=O)c1ccc(N=Nc2c(O)ccc3ccccc23)cc1 9.6%
CCOC(=O)c1csc(NC(=O)CN2CCOCC2)n1 -8.71%
Cc1cccc(N2CCN(Cc3nc(-c4cccc(Oc5ccccc5)c4)oc3C)CC2)n1 3.4%
CCN(CC)S(=O)(=O)c1cccc(NC(=O)C2SC(=Nc3ccc(C)cc3C)C(C(=O)NCC3CCCO3)=C2N)c1 (stereo not given) 2.72%
Cc1cc2cc(C(=O)N3CCc4c([nH]c5ccccc45)C3c3ccccn3)ccc2o1 (stereo not given) 10.8%
O=C(c1ccccc1)c1ccccc1C(=O)N1CCOCC1 5.31%
COc1cccc(C2Nc3c(F)cc(Br)cc3C3C=CCC32)c1OC (stereo not given) 5.44%
O=C(O)C1C=CC(C(=O)O)c2ccccc21 (stereo not given) -4.89%
Cc1ccc(C)c(NC(=O)C2CC=CCC2C(=O)O)c1 (stereo not given) -2.09%
CC(=O)N1c2ccc(Cl)cc2C2C=CCC2C1c1cccc2ccccc12 (stereo not given) 19.4%
O=C(c1ccccc1O)N1CCOCC1 -1.64%
COc1ccccc1C1CCN(C(=O)c2ccccc2)CC1 6.08%
CCC(C)[C@H](NC(=O)C1CCN(C(=O)[C@H](Cc2ccccc2)NC(=O)OC(C)(C)C)CC1)C(=O)O (stereo not given in full) 7.73%
Cc1ccc(C(=O)NNC(=O)c2ccc3ccccc3c2)cc1 1.23%
O=C(c1ccc(S(=O)(=O)N2CCCCCC2)cc1)N1CCN(c2ccccn2)CC1 -5.37%
Cc1cc(C(=O)N2CCc3c([nH]c4ccccc34)C2c2c(F)cccc2Cl)no1 (stereo not given) -4.57%
O=C(Nc1ccc(S(=O)(=O)N2CCOCC2)cc1)c1cc(-c2ccccc2O)n[nH]1 -5.69%
CSCCC(NS(=O)(=O)c1ccc(C)cc1)C(=O)NCC(C)(C)N1CCOCC1 (stereo not given) 26.5%
CCOc1cc(C(=O)Oc2cc(C)[nH]c(=O)c2[N+](=O)[O-])cc(OCC)c1OCC -2.15%
CCCC(=O)Nc1nnc(-c2ccco2)s1 5.96%
CC(C)C(=O)Nc1nnc(-c2ccco2)s1 -4.43%
O=C(COC(=O)Cn1cnc2ccccc2c1=O)NCc1ccccc1 -5.43%
COCCn1c(C)cc(C(=O)COC(=O)c2c(C)nn(Cc3ccccc3)c2C)c1C 15.2%
Cc1nn(Cc2ccccc2)c(C)c1C(=O)OCC(=O)c1cc(C)n(CC(F)(F)F)c1C 13.3%
C=CCOc1ccc(CNc2nccs2)cc1OC -2.98%
Cn1nnnc1SCc1cc(=O)n2ccsc2n1 8.97%
COc1ccc(OCCNC(=S)Nc2cccc3ccccc23)cc1 2.41%
O=C(NC(NC(=S)Nc1cccc(C(=O)O)c1)C(Cl)(Cl)Cl)OCc1ccccc1 (stereo not given) 16%
CCCCOC(=O)c1cc(C)nc2ccc(Br)cc12 10.8%
